Measurements: PubChem BioAssay (NCI)
About 79,000 compounds went through this panel and 15% of them were active in at least one assay; those are over-represented in the sample as a whole. Unmarked numbers belong to inactive results. Activity calls are given as the source filed them. No stated cut-off is given here; in the data, active means growth inhibition above about 70%; inactive means the rest.

Experiment: NCI Yeast Anticancer Drug Screen. Data for the cln2 rad14 strain (AID 165);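 further: 0% = growth equal to vehicle treated cultures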
Settings: S. cerevisiae cln2 rad14 strain, at 50.0 µM (retest, dose inferred, filed as 5.0), hits give high values
Summary of the method: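 Relative to vehicle controls, growth inhibition of compound-treated cln2 rad14 yeast was recorded.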

Structure (SMILES) | growth inhibition
S=c1sc2ccccc2n1C=Nc1ccccc1 | 81% (active)
CSc1nc(NC2OC(CO)C(O)C(O)C2O)c(Cl)c(=O)[nH]1 (stereo unspecified) | -2%
C=CCN1/C(=C\C=C\c2ccc3cc(C)ccc3[n+]2CC=C)C=Cc2cc(C)ccc21 | 98% (active)
S=c1[nH]nc(SCc2ccc(Cl)c(Cl)c2)c2[nH]cnc12 | -16%
Nc1ccc(C(=O)/C=C/c2ccccn2)cc1 | 38%
CCOC(=O)C(C(=O)O)(C(c1ccccc1)c1ccccc1)C(c1ccccc1)c1ccccc1 | 99% (active)
CSC(=S)n1nc(-c2ccccc2)c(N=Nc2ccc(Br)cc2)c1-c1ccccc1 | 4%
COc1ccc([N+](=O)[O-])cc1Nc1c2ccccc2nc2ccccc12 | -16%
C=CCN1/C(=C/C=C\c2sc3ccccc3[n+]2CC=C)Sc2ccccc21 | 99% (active)
COc1ccc(/C=C/C(C(=O)O)C(=O)O)cc1 | 47%
CN(C)C(=O)c1cc(Br)cc(-c2ccccc2)c1O | 63%
Cc1cc(N=[N+]=[N-])c2cc(C3CCCCC3)ccc2n1 | 69%
[Cu+2].[O-]/N=C/c1cccc(O)c1[O-].[O-]/N=C/c1cccc(O)c1[O-] | 98% (active)
c1ccc(Cn2nnc(-c3ccccc3)c2-c2ccccc2)cc1 | 97% (active)
CCOc1ccc2nc(Cl)sc2c1 | 39%
CCOC(=O)c1sc2c(c1O)c(=O)n(-c1ccccc1)c(=S)n2-c1ccccc1 | 98% (active)
O=C(O)c1c[nH]c2cc(Cl)ccc2c1=O | 1%
Cc1cc2c(cc1O)CC[C@@H]1[C@@H]2CC[C@]2(C)[C@@H](O)CC[C@@H]12 | -17%
NC(=O)NOCC1NC(=O)NC1=O (stereo unspecified) | -2%
CCOC(=O)c1cnc2cc3cccccc3n2c1=O | 44%
CC(CO)CCC(=O)C(C)C1C(=O)CC2CC3CC(O)CCC3(C)CC21C (stereo unspecified) | 88% (active)
N#CSC#Cc1ccc(C#CSC#N)cc1 | 97% (active)
CCS/C(SC)=C(/c1ccccc1)[P+](c1ccccc1)(c1ccccc1)c1ccccc1 | 99% (active)

Same assay, conditions: S. cerevisiae cln2 rad14 strain, at 50.0 µM, hits give high values

Structure (SMILES) | growth inhibition
CCSC1(SCC)C(=O)OC2=C(CCCC2)C1N1CCOCC1 (stereo unspecified) | 34.9%
NC(=O)C(CCc1cccc2ccccc12)c1ccccc1 (stereo unspecified) | 62.5%
NC(CCCCCC(N)C(=O)O)C(=O)O (stereo unspecified) | 76.8% (active)
CN(C)CC(CN(C)C)C(=O)C1CCCCC1 | 10.3%
O=C1/C(=C/c2ccc([N+](=O)[O-])cc2)Sc2scc(-c3cccc([N+](=O)[O-])c3)[n+]21 | 90.6% (active)
CC(C)(C)c1cc(C(P(=O)(c2ccccc2)c2ccccc2)P(=O)(c2ccccc2)c2ccccc2)cc(C(C)(C)C)c1O | 94.7% (active)
COC(=O)c1cc(=O)n(-c2ccccc2C(F)(F)F)c(SC)n1 | 96.8% (active)
CSC(SC)=C1C(=O)NC(Cc2ccccc2)C1=O (stereo unspecified) | 37.5%
c1ccc(C(c2ccccc2)c2ccc3ccccc3n2)cc1 | -15.3%
CN(C)c1nc(N(C)C)nc([N+](C)(C)C)n1 | 96.5% (active)
CCCNC(=S)N/N=C(/C)c1nccc2ccccc12 | 17.9%
OC(CN1CCc2ccccc2C1)c1ccc2ccccc2c1 (stereo unspecified) | 68.3%
Nc1nc(N)c2nc(CNc3ccc(C(=O)NC(CCC(=O)O)C(=O)O)cc3)ccc2n1 (stereo unspecified) | -5.8%
O=c1c2ccccc2c2ccccc2n1O | 93.8% (active)
CC(=O)N1c2ccccc2Sc2ccc3ccc(C(=O)CCl)cc3c21 | 88.3% (active)
CC(NNC(=S)N1CC2CCC(CC2)C1)c1nccc2ccccc12 (stereo unspecified) | 98.3% (active)
O=C1O/C(=C(\Cc2ccccc2)c2ccccc2)N(c2ccccc2)C1=O | -30.2%
S=c1sc2ccccc2n1C=Nc1ccccc1 | 96.2% (active)
CSc1nc(NC2OC(CO)C(O)C(O)C2O)c(Cl)c(=O)[nH]1 (stereo unspecified) | -3.85%
C=CCN1/C(=C\C=C\c2ccc3cc(C)ccc3[n+]2CC=C)C=Cc2cc(C)ccc21 | 91.9% (active)
S=c1[nH]nc(SCc2ccc(Cl)c(Cl)c2)c2[nH]cnc12 | 28.8%
Nc1ccc(C(=O)/C=C/c2ccccn2)cc1 | 17.6%
CCOC(=O)C(C(=O)O)(C(c1ccccc1)c1ccccc1)C(c1ccccc1)c1ccccc1 | 98.9% (active)
